This is part of a sample that, as a whole, favours compounds with a hit. Of some 83,000 tested, about 20% had one in any assay.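 Note: values are percent growth. 100 is the growth of untreated cells, values between 100 and 0 indicate rising inhibition; between -100 and 0 indicates cell death.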 A number with no mark means an inactive call. Activity calls are given as the source filed them. Rule for the calls: active = growth percent below 10; inactive = the rest.

Among the test systems are SK-MEL-2 melanoma; EKVX NSCLC; SN12C renal; UO-31 renal; TK-10 renal; ACHN renal; CAKI-1 renal; A498 renal; CCRF-CEM leukemia; MOLT-4 leukemia; RPMI-8226 leukemia; OVCAR-8 ovarian; OVCAR-5 ovarian; OVCAR-4 ovarian; SK-OV-3 ovarian; IGROV1 ovarian; OVCAR-3 ovarian; NCI/ADR-RES ovarian; HS 578T breast.
What all share (assay): NCI-60 one-dose screen, 48 h (100 = growth as untreated, 0 = no growth, -100 = all killed)
Common to all, as to details: 10 µM unless noted

For the molecule `O=C(c1ccccc1)c1c(/C=C/c2ccc(Cl)cc2)nc2ccccc2c1/C=C/c1cccs1`, the growth in the test with SK-MEL-2 melanoma was 103%; in the test on EKVX NSCLC, 88.2%; in the test on SN12C renal, 90.2%; in the test with UO-31 renal, 82.9%; in the test on TK-10 renal it was 99%; in the test on ACHN renal, 93.8%. The growth with CAKI-1 renal is 81.2%; in the test with A498 renal it was 77.1%; in the test with CCRF-CEM leukemia, 96.4%; in the test with MOLT-4 leukemia, 94.2%; in the test with RPMI-8226 leukemia, 94.6%; with OVCAR-8 ovarian it was 98%. Also, the growth was 98.1% in the test with OVCAR-5 ovarian; 96.3% with OVCAR-4 ovarian; 97.2% in the test with SK-OV-3 ovarian; 94.1% with IGROV1 ovarian; 95.4% in the test on OVCAR-3 ovarian; 99.8% with NCI/ADR-RES ovarian.
Regarding `O=C(Nc1ccccc1-c1nc2ccccc2c(=O)[nH]1)c1cc2ccccc2[nH]1`, the growth is 96.4% in the test on SK-MEL-2 melanoma; 78.9% in the test on EKVX NSCLC; 94.7% in the test with SN12C renal; 63.6% in the test with UO-31 renal; 111% in the test with TK-10 renal; 86.7% in the test with ACHN renal. Further, the growth was 81.8% with CAKI-1 renal; 119% in the test with A498 renal; 97.4% with CCRF-CEM leukemia; 95.6% with MOLT-4 leukemia; 98% in the test on RPMI-8226 leukemia; 87.4% in the test with OVCAR-8 ovarian. The growth in the test on OVCAR-5 ovarian was 95.3%; with OVCAR-4 ovarian, 105%; in the test with SK-OV-3 ovarian it was 78.4%; in the test on IGROV1 ovarian, 69.2%; in the test on OVCAR-3 ovarian, 102%; in the test with HS 578T breast it was 85.8%. The growth in the test on NCI/ADR-RES ovarian is 98.1%.
On to `CCCCCCCCCCCC(c1ccccc1)[N+](C)(C)C` (centres undefined), for which the growth is -19.8% (active) in the test with SK-MEL-2 melanoma; 42.7% with EKVX NSCLC; 9.01% (active) in the test on SN12C renal; 80.8% in the test with UO-31 renal; 1.24% (active) in the test on TK-10 renal; 81.9% with ACHN renal. For the same molecule, the growth in the test on CAKI-1 renal is 102%; with A498 renal, 55.4%; in the test with CCRF-CEM leukemia it was 16.1%; in the test with MOLT-4 leukemia, 5.29% (active); in the test with RPMI-8226 leukemia, -16.1% (active); in the test on OVCAR-8 ovarian, 19.3%. The growth in the test on OVCAR-5 ovarian was 17.3%; in the test with OVCAR-4 ovarian it was 9.74% (active); in the test on SK-OV-3 ovarian, 10.3%; in the test with IGROV1 ovarian it was -60.8% (active); in the test on OVCAR-3 ovarian, 18.6%; in the test on NCI/ADR-RES ovarian it was 91.7%.
For `Cc1c(C(=O)NC(Cc2ccccc2)C(O)C(=O)NCc2ccc(F)cc2)[nH]c2ccccc2c1=O` (centres undefined), the growth is 108% with SK-MEL-2 melanoma; 104% in the test with EKVX NSCLC; 107% with SN12C renal; 94% in the test with UO-31 renal; 102% with TK-10 renal; 107% in the test on ACHN renal. Besides, the growth was 102% in the test on CAKI-1 renal; 107% with A498 renal; 109% in the test on CCRF-CEM leukemia; 93.6% with MOLT-4 leukemia; 105% with RPMI-8226 leukemia; 103% in the test on OVCAR-8 ovarian. The growth is 91% with OVCAR-5 ovarian; 107% with OVCAR-4 ovarian; 104% with SK-OV-3 ovarian; 103% in the test with IGROV1 ovarian; 99% in the test on HS 578T breast; 107% with NCI/ADR-RES ovarian.
In the case of `CC1=C(SCCC(=O)OC(C[Se]C2=C(C)C(=O)c3ccccc3C2=O)C(=O)NCCCCCC(=O)OCc2ccccc2)C(=O)c2ccccc2C1=O` (centres undefined), the growth was 23.3% in the test on SK-MEL-2 melanoma; 55.8% in the test on EKVX NSCLC; 38.4% in the test with SN12C renal; 25.3% in the test with UO-31 renal; 114% in the test with TK-10 renal; 36.4% in the test on ACHN renal. The growth is 90.8% in the test with CAKI-1 renal; 70.8% in the test on A498 renal; 10.8% in the test on CCRF-CEM leukemia; 10.9% in the test with MOLT-4 leukemia; 30.2% with RPMI-8226 leukemia; 39% in the test on OVCAR-8 ovarian. Also, the growth with OVCAR-5 ovarian is 44.6%; with OVCAR-4 ovarian, 53.2%; in the test with SK-OV-3 ovarian, 32.7%; in the test with IGROV1 ovarian, 25%; with OVCAR-3 ovarian it was 21%; in the test with HS 578T breast, 34%. Further, in the test on NCI/ADR-RES ovarian, the growth was 21.1%.
Consider `Cc1ccc(Nc2ccc(Nc3ccc(C)cc3)c3c2C(=O)c2cccc(O)c2C3=O)cc1`, for which the growth is 65.5% with SK-MEL-2 melanoma; 91.6% in the test with EKVX NSCLC; 98% with SN12C renal; 64.7% with UO-31 renal; 137% with TK-10 renal; 91% in the test with ACHN renal. The growth in the test with CAKI-1 renal is 104%; in the test on A498 renal, 116%; in the test with CCRF-CEM leukemia, 93.2%; with MOLT-4 leukemia it was 104%; in the test with RPMI-8226 leukemia it was 88.7%; with OVCAR-8 ovarian, 97.8%. Moreover, the growth was 82.1% in the test on OVCAR-5 ovarian; 105% in the test on OVCAR-4 ovarian; 87.5% in the test on SK-OV-3 ovarian; -12.9% (active) in the test on IGROV1 ovarian; 121% with OVCAR-3 ovarian; 99% in the test on HS 578T breast. Also, the growth in the test on NCI/ADR-RES ovarian was 99.8%.
For `O=C1/C(=C2/C=Nc3ccccc32)N(O)c2ccccc21`, the growth is 90.4% in the test on SK-MEL-2 melanoma; 66.9% with EKVX NSCLC; 74.8% in the test on SN12C renal; 57.7% with UO-31 renal; 129% with TK-10 renal; 68.7% with ACHN renal. Further, the growth is 57.8% in the test on CAKI-1 renal; 55.4% in the test with A498 renal; 46.2% in the test on CCRF-CEM leukemia; 48.4% in the test with MOLT-4 leukemia; 38.9% in the test on RPMI-8226 leukemia; 62.1% with OVCAR-8 ovarian. Also, the growth in the test on OVCAR-5 ovarian was 78.2%; in the test on OVCAR-4 ovarian, 50%; in the test on SK-OV-3 ovarian it was 98.8%; in the test with IGROV1 ovarian it was 48.1%; in the test on OVCAR-3 ovarian it was 34.8%; with HS 578T breast it was 87.7%. For the same molecule, the growth in the test with NCI/ADR-RES ovarian was 55.2%.
With `Cc1ccc(C2SCC(=O)N2Cc2ccccc2)cc1` (centres undefined), the growth in the test on SK-MEL-2 melanoma is 100%; in the test with EKVX NSCLC, 89.5%; with SN12C renal, 94.8%; with UO-31 renal, 83.8%; with TK-10 renal, 99.5%; with ACHN renal, 100%. Moreover, the growth in the test with CAKI-1 renal is 84.4%; in the test with A498 renal, 109%; in the test with CCRF-CEM leukemia it was 79.2%; in the test with MOLT-4 leukemia it was 84%; with RPMI-8226 leukemia, 96.7%; in the test on OVCAR-8 ovarian, 98.8%. Besides, the growth is 101% in the test with OVCAR-5 ovarian; 98.9% with OVCAR-4 ovarian; 103% with SK-OV-3 ovarian; 102% in the test on IGROV1 ovarian; 116% with OVCAR-3 ovarian; 103% in the test with HS 578T breast. For the same molecule, the growth with NCI/ADR-RES ovarian is 103%.

The values above are taken from PubChem BioAssay (NCI).
